About 13,000 (27%) of roughly 48,000 compounds showed an effect of 50% or more. This is one part of the list.
Each molecule was assayed on Wolbachia pipientis (assay: Anti-Wolbachia Cell-Based Screen). Conditions: 5 µM.
Type: functional
Parameters: scale not given: in the data most compounds retested in dose-response had high values

Row | Structure (SMILES) | Percent Effect [%]
1 | CN(C)CCN(C(=O)Cc1ccc2c(c1)OCCO2)C1CCN(C)CC1.O=C(O)CC(O)(CC(=O)O)C(=O)O | 109
2 | O=C(O)C(F)(F)F.O=C(O)C(F)(F)F.c1cncc(OC[C@@]23CCC[C@@H]2CN(CC2CCOCC2)C3)c1 | 108.6
3 | CC(C)N1CCCC(Cc2nccnc2Cl)CC1 (stereo not drawn) | 83.32
4 | CN(C)Cc1cncc2c1CCN(Cc1cnn(C)c1)C2.Cl.Cl.Cl | -9.802
5 | O=C(O)C(F)(F)F.c1cnc(N2CCO[C@H]3CN(Cc4csnn4)C[C@H]32)nc1 | -24.49
6 | CCN1CC2(CC1=O)CN(Cc1ccccn1)CCN(C(C)=O)C2.O=C(O)C(F)(F)F.O=C(O)C(F)(F)F (stereo not drawn) | 108.4
7 | NCC1(c2cccc(C(F)(F)F)c2)CCCC1 | -13.69
8 | Cc1nc(C)c(C)c(N2CCC3(CCN(C)C3)C2)n1 (stereo not drawn) | -3
9 | O=C(O)C(F)(F)F.O=C(O)C(F)(F)F.O=C1[C@H]2CN(Cc3ccoc3)C[C@H]2CN1Cc1cccnc1 | -13.37
10 | COCCN1CCN(S(=O)(=O)C2CC2)Cc2ccc(C)nc21.O=C(O)C(F)(F)F | 0.9634
11 | COc1ncccc1CN1C[C@@H]2COC[C@]2(COCC2CC2)C1.O=C(O)C(F)(F)F.O=C(O)C(F)(F)F | 12.64
12 | O=C(C[C@@H]1COC[C@H]2CN(Cc3cccnc3)C[C@@H]12)N1CCCC1.O=C(O)C(F)(F)F.O=C(O)C(F)(F)F | 109.1
13 | COCc1cncc2c1CCN(Cc1cnn(C)c1)C2.O=C(O)C(F)(F)F.O=C(O)C(F)(F)F | 0.729
14 | Cc1ccc(-c2ccnc3cc(CC(=O)N4CCN(C)CC4)nn23)cc1 | 99.35
15 | CC(C)N1C(=O)C2(CCN(C)CC2)c2cc(F)ccc21.Cl | -32.23
16 | CN(C)C(=O)c1ccc(-c2cccc3c2CCNC3)cc1 | 85.47
17 | CC(C)(C)NC(=O)CNc1ccc(C#N)c(C(F)(F)F)c1 | 3.351
18 | CC(C)(C)n1cc(C2=CCN(CCc3ccccc3)CC2)cn1 | -9.314
19 | CN(C)CCN1C(=O)C2(CCN(CC3CC3)CC2)c2ccccc21.O=C(O)C(F)(F)F.O=C(O)C(F)(F)F | 113.1
20 | COCCNC(=O)C[C@@H]1COC[C@H]2CN(Cc3cccnc3)C[C@@H]12 | 116.3

Row | Structure (SMILES) | Percent Effect [%]
21 | Cc1cc(C(F)(F)F)nc(N2CCN3CCCC3C2)n1 (stereo not drawn) | 105
22 | O=C(C[C@@H]1COC[C@H]2CN(C3CCC3)C[C@@H]12)NCc1cccnc1.O=C(O)C(F)(F)F.O=C(O)C(F)(F)F | 108.6
23 | CN1CCN(C(=O)Cc2ccc(S(=O)(=O)C(F)F)cc2)CC1 | 3.1
24 | CC(C)NC(=O)[C@H]1C[C@@H]2[C@@H](C1)OCCN2Cc1cccnc1.O=C(O)C(F)(F)F.O=C(O)C(F)(F)F | 1.72
25 | COC(=O)CCC(=O)NC(C)Cc1ccccc1Br (stereo not drawn) | 5.861
26 | O=C(COc1ccc(F)cc1)N1CCCSCC1CN1CCOCC1 (stereo not drawn) | -0.3394
27 | CCc1nnc(CN(C)C(=O)CN2CC(c3ccccc3)CC2=O)o1 (stereo not drawn) | 5.104
28 | CCCS(=O)(=O)N1CCN(CCOC)c2nc(C)ccc2C1.O=C(O)C(F)(F)F | 12.9
29 | O=C(O)C(F)(F)F.O=C(O)C(F)(F)F.O=C(O)C(F)(F)F.c1ccc(CN2CC[C@H]3[C@H]2CCN3c2ncccn2)nc1 | -2.728
30 | CC(C)(C)c1cn(C[C@H]2CC3CCN2C[C@@H]3C(=O)N2CCOCC2)nn1 (stereo partly drawn) | -7.534
31 | Fc1cnc(N2CCO[C@H]3CN(CC4CCC4)C[C@H]32)nc1 | -20.13
32 | Cc1nc(CC(=O)N2CCN(CCOc3ccccc3)CC2)cs1 | -7.543
33 | CC(C)=CCN1C[C@H]2CC[C@@H]1CN(C(=O)CSc1ccncc1)C2 | 19.74
34 | CC(=O)N1CCN(Cc2ccncc2)CC2(CC(=O)N(C)C2)C1.O=C(O)C(F)(F)F.O=C(O)C(F)(F)F (stereo not drawn) | 112.8
35 | O=C(O)C(F)(F)F.O=C(O)C(F)(F)F.c1ccc(CO[C@H]2CC[C@H]3[C@H]2OCCN3Cc2nccs2)nc1 | -10.71
36 | O=C(NCC1CC1)C1CCC2(CCNCC2)C1 (stereo not drawn) | -14.8
37 | COCc1cncc2c1CCN(Cc1cccs1)C2.O=C(O)C(F)(F)F.O=C(O)C(F)(F)F | 82.87
38 | O=C(O)C(F)(F)F.O=C(O)C(F)(F)F.c1ccc(CN2C[C@@H]3COC[C@]3(COCC3CCOCC3)C2)nc1 | 9.184
39 | CN(C)C(=O)N1CCCC2(CCN(Cc3ccncc3)C2)C1 (stereo not drawn) | -11.09
40 | CN(C)CCN(C)C(=O)Cc1ccc2c(c1)OCCO2.O=C(O)CC(O)(CC(=O)O)C(=O)O | 107.5

Row | Structure (SMILES) | Percent Effect [%]
41 | Fc1cnc(N2CCO[C@H]3CN(CC4CCCCC4)C[C@H]32)nc1.O=C(O)C(F)(F)F | 110
42 | COc1ccc(F)cc1C(=O)C1CCCN(Cc2ccc(C)s2)C1 (stereo not drawn) | -15.99
43 | CC[C@H]1CN2CC[C@H]1C[C@@H]2CNC(=O)NC1CCCCC1 | -4.604
44 | CC(C)N1[C@H](Cn2cncn2)C[C@@H]2CN(c3ncccn3)CC[C@@H]21.O=C(O)C(F)(F)F | 2.319
45 | Cc1nc(N2C[C@H]3CNC[C@H]3C2)c2sccc2n1 | 3.045
46 | COC(=O)NCC1CCC2(CCNCC2)O1.Cl (stereo not drawn) | -32.05
47 | Cc1cc(N2CCN3CCCCC3C2)n2nc(C)c(C)c2n1 (stereo not drawn) | 11.68
48 | Cc1cnc(N2CC[C@H]3[C@H](C[C@@H](CN(C)C)N3C)C2)nc1.O=C(O)C(F)(F)F.O=C(O)C(F)(F)F.O=C(O)C(F)(F)F | -11.75
49 | COc1cccc(C2=CCN(CCN3CCOC3=O)CC2)c1 | 5.556
50 | CC(Cc1c(F)cccc1F)NC(=O)NCc1ncnn1C (stereo not drawn) | 1.27
51 | COCCN1CCN(S(C)(=O)=O)Cc2cccnc21 | 94.34
52 | COc1cccc(C2=CCN(CCN3CCCC3=O)CC2)c1 | -10.09
53 | CCS(=O)(=O)N1CCc2c(CN3CCOCC3)cncc2C1.Cl.Cl | 105.6
54 | CCC(O)Cn1cc(C2=CCN(Cc3ccc(OC)cc3)CC2)cn1 (stereo not drawn) | -14.61
55 | CC(C)CN1CCC2(CC1)C(=O)Nc1ccc(C(=O)N(C)C)cc12.O=C(O)C(F)(F)F | -3.196
56 | CC(C)S(=O)(=O)N1C[C@@H](c2ccccc2)[C@H]2[C@H]1CCCCCN2C | 189.5
57 | Cc1ccccc1CNCC(O)c1ccc(OC(C)C)cc1 (stereo not drawn) | 14.53
58 | NC1(c2nc(-c3ccccc3)cc(=O)[nH]2)CCCCC1 | -11.2

From ChEMBL document CHEMBL3988442, “University of Dundee, Small-Polar-MMV Screening Library” (2021)
